# Test results: ChEMBL document CHEMBL4888484, “Replenishing the malaria drug discovery pipeline: Screening and hit evaluation of the MMV Hit Generation Library 1 (HGL1) against asexual blood stage Plasmodium falciparum ,using a nano luciferase reporter read-out” (2022)
# Among all 150,000 compounds or so, about 540 (0.36%) showed an effect of 50% or more. Many of the other results were omitted from the sample, so strong results are more common in it than they were.
# Test system: Plasmodium falciparum
# Assay: Primary screen in NF54 nanoGlo assay, in single point, at 2uM, 72h; a lower Z score goes with more inhibition
# Type: functional, Erythrocyte
# Details: timepoint 72 hour
SMILES,% Inhibition [%],Z score
CCOC[C@H]1CCN(C(=O)C2(O)CN(C(=O)OC(C)(C)C)C2)C1,-4,0.81
N#CC(c1nc2ccccc2s1)c1nc2ccccc2s1,60,0.46
C[C@H](O)CN1CCN(Cc2cn3ccccc3c2C#N)CC1,-13,2.38
C=CC[C@]1(C(=O)O)CCCN(Cc2c(C)nn(CC)c2C)C1,-6,1
O=C(Nc1ccc(Cl)c(N2CCCS2(=O)=O)c1)NC1CCOCC1,-13,1.52
CCc1ccc(CN2CCC[C@H](c3ncc[nH]3)C2)nc1,65,-9.74
CN(Cc1cc2cc(F)ccc2[nH]1)Cc1ccnn1C,-9,1.38
CN1CCC(NCCOCc2ccc(Cl)cc2Cl)CC1,0,0
FC(F)(F)C1CN(c2nc(-c3ccccn3)nc3c2CCC3)C1,75,-13.36
O=C(Nc1cccc(CNc2ncccn2)c1)c1ccco1,-4,0.39
O=C(O)CCC(=O)NC1=NN2C(=NC(c3ccccc3)=C[C@H]2c2ccc(Cl)cc2)N1,-39,4.56
Cc1oc(C2CCN(C(=O)Nc3cccc(F)c3C)CC2)nc1C(=O)N1CCCC1,-3,0.55
CCc1cc(N2CCN(CCc3ccccc3)C(=O)C2)ncn1,-15,2
CC1=C(c2ccc(Cl)cc2)S(=O)(=O)N=C1N1CCC(C(=O)NCCN(C)C)CC1,-18,1.96
C[C@H](NC(=O)C1=NN(C)C(=O)CC1)c1ccc2c(c1)OCCO2,-13,1.49
Nc1nnnn1CC(=O)N[C@H]1CC(=O)Nc2ccccc21,10,-1.71
O=C(N[C@H]1CCc2ncccc2C1)c1cccc(B(O)O)c1,-4,0.45
O=C1CC[C@H](C(=O)N2CCCCO2)CN1CCN1CCOCC1,-15,1.87
N#Cc1nccnc1N[C@H]1CCCN(CC(F)(F)F)C1,-11,1.83
Cc1cnn(C)c1CN1CCOC[C@H]1c1nc(-c2ccccc2)no1,16,-2.06
O=C(NCCn1c(=O)[nH]c2ccsc2c1=O)c1cc(-c2ccc(F)cc2)c[nH]1,-4,0.72
Cc1nn(-c2ccccc2Cl)c(O)c1C(c1ccsc1)c1c(C)nn(-c2ccccc2Cl)c1O,6,-0.74

SMILES,% Inhibition [%],Z score
CC(=O)NCCn1ccnc1-c1ccc(F)c(F)c1F,-9,1.18
Cc1ccc(-n2cnc3c2CCN(C(=O)C(=O)Nc2c4c(nn2C)CCCC4)C3)cc1,-13,1.99
COc1c[nH]c(C(=O)NC2CCN(Cc3ccccc3)CC2)cc1=O,60,-7.68
O=C(c1cccc(-c2noc(C3CCC3)n2)c1)N1CCN(c2ccccc2)CC1,-3,0.4
c1csc([C@@H]2CN(c3ncnc4sccc34)CCO2)n1,5,-0.74
CC(=O)N1CCN(C(=O)NCc2cc(F)ccc2C)C[C@@H](O)C1,-9,0.8
Cc1c(C2=NO[C@H]3C(=O)N(c4ccc(Cl)cc4)C(=O)[C@@H]23)cnn1C,-7,1
O=C(N[C@@H]1CN(Cc2ccc(CO)o2)CCC[C@H]1O)c1ccc(OCc2ccccc2)cc1,26,-2.94
Cc1oc(-c2ccn[nH]2)cc1S(=O)(=O)Nc1cccc(Cl)c1,59,-0.35
CCC[N+]1(CC#C[C@@](O)(c2ccccc2)C(C)(CC)CC)CCCCC1,54,-8.65
Cn1cccc1-c1nc2cc(N)ccc2[nH]1,-3,0.34
COc1cc(C(=O)Nc2[nH]c(=O)ncc2F)ccc1Cl,76,-11.96
Cc1ccc(CN2CCN([C@H]3CCN(Cc4ccccc4)C3)CC2)nn1,6,-0.85
CCC(=O)NC1=NN2C(=NC(c3ccc(Cl)cc3)=C[C@H]2c2ccc(F)cc2)N1,5,-0.64
CC1CC(C(=O)NCC2CCCCC2)c2ccccc2N1 (configuration not stated),3,-0.43
Cc1ccccc1N1CCN(C(=O)CC[C@@H]2CN(Cc3ccccn3)CC[C@@H]2N2CCOCC2)CC1,2,-0.27
CC(C1CC1)n1cc(NC(=O)N2CCC(C(F)(F)F)C2(C)C)cn1 (configuration not stated),-10,1.23
CN(CCNC(=O)CCc1cn(-c2ccccc2)nc1-c1ccc2c(c1)OCO2)C1CCCCC1,63,-8.26
CN1CCC(N(C)C(=O)c2ccccc2NC2CCCCC2)CC1,6,-1.03
COc1ccnc(NCCCNc2nccc(OC)n2)n1,-4,0.53
Nc1ccc(-c2ccc(NC3CCCC3)nn2)cn1,-16,1.48
Cc1nc(N2CCCC2C(=O)N2CCC(C(O)Cc3ccccc3)CC2)nc2ccccc12 (configuration not stated),-15,1.71

SMILES,% Inhibition [%],Z score
C=CCn1ncc(-c2cn([C@@H](CC)c3cc(C)ccn3)nn2)c1C,10,-1.39
Cn1c(=O)c2c(-c3ccc(Cl)cc3)n(-c3cccc4cccc(N)c34)cc2n(C)c1=O,96,-11.21
COc1ccc(S(=O)(=O)N2CCC(c3cc(N)on3)CC2)cc1Cl,57,-3.68
c1nc(CCNC[C@@H]2CCCN3CCCC[C@H]23)c[nH]1,-15,2.93
O=C(N[C@@H](Cn1nccn1)c1ccccc1)c1cc(Br)ccc1Cl,57,-6.89
COc1ccc(-c2nc3ccc(C(=O)NC4CCCC(C)C4C)cc3nc2-c2ccc(OC)c(OC)c2)cc1OC (configuration not stated),24,-2.87
CC(C)C(=O)N(Cc1ccc(OS(=O)(=O)C(C)C)cc1)CC1CC1,-21,4
Cc1cccc(OC2CN([C@@H](C)CCN(C)C)C2)c1,-19,2.04
Cc1ccsc1CN(Cc1ccccc1)C(=O)CN(C(=O)C1CCCC1)C1CCCCC1,-2,0.35
Cn1cc(NC(=O)c2cc3ccccc3o2)ccc1=O,-4,0.73
NC(=O)c1ccc(NCCOc2cccc(Cl)c2Cl)nn1,-9,1.2
C[C@H]1[C@@H]2[C@@H](O)C([C@H](C)C(=O)NC3CCCCC3)CC[C@@]2(C)CC[C@@H]1NC(=O)CC(C)(C)C (some centres not stated),69,-5.14
CC(C)c1ncc(CN(C)S(=O)(=O)N(C)C2CCCCC2)cn1,-9,1.04
Cc1ccc(-c2cccc(C(=O)NCC3CCOCC3)c2)c(C)n1,-2,0.22
Cc1cc(-c2cncc(CN3CCCCC3)c2)ccc1F,50,-1.27
FC(F)(F)c1ccc(N2CCC(n3ccnn3)CC2)nn1,0,-0.04
COc1ccc2c(c1)OC13CCN(C)CC1C2C(C(=O)c1ccccc1OC)C(=O)N3 (configuration not stated),58,-6.85
Cc1c(C)n(C[C@@H](O)CNC2CCCC2)c2c(Cl)cccc12,48,-6.21
Cn1nc(C(=O)NC2CCN(Cc3ccccc3)CC2)c2ccccc2c1=O,34,-3.81
CCOC(=O)c1nsc(Cl)c1Cl,4,-0.44
Cc1ccc(C(N)=O)c(NCC2(N3CCN(C)CC3)CCCC2)n1,-17,1.6
CS(=O)(=O)N1C[C@H]2CC[C@@H](C1)N(CC(=O)N1CCc3ccccc31)C2,-9,1.92

SMILES,% Inhibition [%],Z score
Cc1ccc(NC(=O)Cn2ccc3ccc(-c4nnc(C)o4)cc32)cc1,-3,0.31
Cc1c(NC[C@H](C)c2ccccc2)cnn1C,-3,0.4
O=C(ON1C(=O)CCC1=O)c1cccc(F)c1,34,-3.87
C[C@H](NC(=O)c1ccco1)c1cc2c(cc1Br)OCCCO2,60,0.9
COc1cccc(NC(=O)Nc2ccc3c(c2)CN(CCc2ccc(OC)c(OC)c2)C(=O)[C@H](C)O3)c1,0,-0.08
COc1cc(Cl)c(C)cc1NC(=O)c1nc2cc(C)c(C)cc2n(C)c1=O,37,0.48
O=c1[nH]c(=O)n(S(=O)(=O)c2ccccc2)cc1F,90,-12.13
O=c1[nH]c2ccc(NCc3cc(Cl)ccc3OCc3ccccc3F)cc2[nH]1,2,-0.36
O=C(COc1ccc(Cl)cc1)N1CC[C@H](Oc2ccc3ccccc3n2)C1,-18,3.35
COc1ccc(C(=O)N(Cc2ccc(OS(=O)(=O)c3ccc(F)cc3)cc2)C(C)C)c(OC)c1,-14,1.5
Cc1nc(-c2c(C)c(C)nn(C)c2=O)sc1C(=O)NC[C@H](C)N1CCc2ccccc21,31,-3.46
Cc1c(C(=O)[C@H](C#N)c2nnc(N3CCOCC3)n2-c2ccccc2)nnn1-c1ccc(F)cc1,-7,1.18
COc1ccc2nc(O)c(CCC(=O)N3CCCC3)cc2c1,-20,3.74
C[C@H](Nc1ccc(C#N)cn1)c1cccc(-n2cccn2)c1,0,0.03
O=C(Cn1cc(S(=O)(=O)N2CCOCC2)ccc1=O)Nc1ccc(F)cc1Cl,4,-0.76
Cc1nnc(COc2cccc3c2OCCO3)s1,-12,2.16
Cc1c(C(=O)NC2CC2)cc(-c2ccccc2)n1C,55,0.53
CN(C)c1ccc(NC(=O)Cc2cnn(-c3ccccc3)c2)cn1,-12,1.6
Cc1cc(C)cc(NC(=O)Cn2ccc3ccc(-c4nnc(C)o4)cc32)c1,2,-0.2
O=C(COc1ccc(Cl)cc1)N1CC(=O)N2CCc3ccccc3[C@@H]2C1,-8,1.08
